Test [1] relates to MDA-MB-231. In words: cell viability relative to vehicle unstimulated control (fraction); higher = more viable cells. The note with it: pre-treatment time: 18 h then 24 h IFNg/TNF.
In test [2] the test system is MDA-MB-231. In words: kynurenine production, fold change vs DMSO IFNg/TNF control; higher = more kynurenine produced (less inhibition). The note with it: pre-treatment time: 18 h then 24 h IFNg/TNF. Put shortly:
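After trichloroacetic acid and p-dimethylaminobenzaldehyde treatment, supernatants were read at 492 nm, with 0–100 μM standards. These came from MDA-MB-231 cells (7 × 10^4/well, 96-well plates) pre-treated 18 h with natural products in 0.1% DMSO and then exposed 24 h to IFNγ (1 U/ml) and TNF (6.25 ng/ml) at 37°C. Values for kynurenine production are fold changes over same-plate cytokine-stimulated vehicle wells, averaged over duplicate plates in the first screening round.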

± gives the standard deviation of the averaged measurements.
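For cell viability relative to vehicle unstimulated control in this document: viability of the cells left after supernatant collection, read with Deep Blue dye added for 4 h, as absorbance at 570 nm minus 600 nm.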

With `CC(=O)OC/C=C(C)/C=C/C=C(C)/C=C/C1=C(C)CCCC1(C)C` [Retinyl acetate] (compound dose: 10 uM), the cell viability in the test with MDA-MB-231 [1] is 0.9487 ± 0.0087. Moreover, in the test with MDA-MB-231 [2], the kynurenine production is 0.753 ± 0.084.
As for `O=C(O)C1=CO[C@@H](O[C@@H]2O[C@H](CO)[C@@H](O)[C@H](O)[C@H]2O)[C@H]2[C@@H]1C=C[C@]2(O)CO` [Monotropein] (compound dose: 10 uM), the cell viability in the test on MDA-MB-231 [1] is 0.866 ± 0.046. In the test with MDA-MB-231 [2], the kynurenine production is 0.846 ± 0.13.
As to `C[C@@H]1CC[C@]2(C(=O)O)CC[C@]3(C)C(=CC[C@@H]4[C@@]5(C)CC[C@H](O)[C@@](C)(CO)[C@@H]5CC[C@]43C)[C@@H]2[C@]1(C)O` [Rotundic acid] (compound dose: 10 uM), the cell viability with MDA-MB-231 [1] is 0.8829 ± 0.0033. For the same compound, the kynurenine production in the test with MDA-MB-231 [2] came out at 0.929 ± 0.021.
The like results for `C[C@@]12CCc3occc3[C@H]1CC[C@@]13C[C@@H](CC[C@H]12)[C@@](O)(CO)C3` [Cafestol] (compound dose: 10 uM) were, in that order, 1.03 ± 0.067 and 0.75 ± 0.4.
As to `CC1(C)CC[C@]2(C(=O)O[C@@H]3O[C@H](CO)[C@@H](O)[C@H](O)[C@H]3O)CC[C@]3(C)C(=CC[C@@H]4[C@@]5(C)CC[C@H](O[C@@H]6O[C@H](C(=O)O)[C@@H](O[C@@H]7O[C@@H](CO)[C@H](O)[C@H]7O)[C@H](O)[C@H]6O)C(C)(C)[C@@H]5CC[C@]43C)[C@@H]2C1` [Araloside A] (compound dose: 10 uM), the cell viability with MDA-MB-231 [1] was determined as 1.05 ± 0.032. The kynurenine production in the test on MDA-MB-231 [2] worked out at 1.31 ± 0.014.
The like results for `CC1(C)CC[C@]2(C(=O)O)CC[C@]3(C)C(=CC[C@@H]4[C@@]5(C)CC[C@H](O)C(C)(C)[C@@H]5CC[C@]43C)[C@@H]2C1` [Oleanolic Acid] (compound dose: 10 uM) were, in that order, 0.984 ± 0.035 and 0.778 ± 0.07.
For the compound `O=c1ccn2c(n1)O[C@H]1[C@H](O)[C@@H](CO)O[C@H]12` [2,2'-Anhydrouridine] (compound dose: 10 uM), the cell viability in the test with MDA-MB-231 [1] was found to be 0.906 ± 0.036. Besides, in the test with MDA-MB-231 [2], the kynurenine production came out at 0.923 ± 0.092.
For `COc1ccc(C[C@H]2COC(=O)[C@]2(O)Cc2ccc(O[C@@H]3O[C@H](CO)[C@@H](O)[C@H](O)[C@H]3O)c(OC)c2)cc1OC` [Tracheloside] (compound dose: 10 uM), in that order: 0.8831 ± 0.0055 and 0.824 ± 0.11.
For `C=C1C(=O)O[C@H]2C[C@H](C)C(/C=C/C(C)=O)=CC[C@H]12` [Xanthatin] (compound dose: 10 uM), in that order: 0.66 ± 0.18 and 0.13 ± 0.042.
Take `C/C=C(/C)C(=O)O[C@H]1[C@H](OC(C)=O)[C@@]2(CO)C(CC1(C)C)C1=CCC3[C@@]4(C)CCC(O[C@@H]5O[C@H](C(=O)O)[C@@H](O[C@@H]6O[C@H](CO)[C@@H](O)[C@H](O)[C@H]6O)[C@H](O)[C@H]5O[C@@H]5O[C@H](CO)[C@@H](O)[C@H](O)[C@H]5O)[C@](C)(CO)C4CC[C@@]3(C)[C@]1(C)C[C@H]2O.C/C=C(\C)C(=O)O[C@H]1[C@H](OC(C)=O)[C@@]2(CO)C(CC1(C)C)C1=CCC3[C@@]4(C)CCC(O[C@@H]5O[C@H](C(=O)O)[C@@H](O[C@@H]6O[C@H](CO)[C@@H](O)[C@H](O)[C@H]6O)[C@H](O)[C@H]5O[C@@H]5O[C@H](CO)[C@@H](O)[C@H](O)[C@H]5O)[C@](C)(CO)C4CC[C@@]3(C)[C@]1(C)C[C@H]2O` (stereo partly specified) [Escin] (compound dose: 10 uM): the cell viability with MDA-MB-231 [1] turned out to be 0.911 ± 0.11. In addition, in the test with MDA-MB-231 [2], the kynurenine production turned out to be 1.14 ± 0.1.
Regarding `O=C1C[C@@H](O[C@@H]2O[C@H](CO)[C@@H](O)[C@H](O)[C@H]2O)CO1` [Kinsenoside] (compound dose: 10 uM), the cell viability with MDA-MB-231 [1] worked out at 0.971 ± 0.18. The kynurenine production in the test on MDA-MB-231 [2] stood at 1.01 ± 0.34.
For `CC(C)=CCC[C@@H](C(=O)O)[C@H]1CC[C@@]2(C)C3=CC[C@H]4C(C)(C)[C@@H](O)CC[C@]4(C)C3=CC[C@]12C` [3-Dehydrotrametenolic acid] (compound dose: 10 uM), in the test on MDA-MB-231 [1], the cell viability was 1.01 ± 0.045. Besides, the kynurenine production in the test on MDA-MB-231 [2] was determined as 0.83 ± 0.085.
For `CC1C(=O)OC2C(O)C34C5CC(C(C)(C)C)C36C(OC(=O)C6O)OC4(C(=O)O5)C12O` (stereo unspecified) [Ginkgolide B] (compound dose: 10 uM), in that order: 0.9 ± 0.12 and 1.18 ± 0.033.
The like results for `CC1=CC[C@@H](C(C)(C)O)CC1` [(-)-α-terpineol] (compound dose: 10 uM) were, in that order, 0.979 ± 0.044 and 0.913 ± 0.057.
The like results for `C=C(C)[C@@H]1CC=C(C)CC1` [(-)-Limonene] (compound dose: 10 uM) were, in that order, 1.1 ± 0.035 and 0.935 ± 0.21.
Regarding `CC(C)(O[C@@H]1O[C@H](CO)[C@@H](O)[C@H](O)[C@H]1O)[C@@H]1CC[C@](O)(CO)[C@H]2CC(=O)[C@@](C)(O)[C@@H]2C1` [Atractyloside A] (compound dose: 10 uM), in the test on MDA-MB-231 [1], the cell viability stood at 0.986 ± 0.03. In addition, the kynurenine production with MDA-MB-231 [2] came out at 0.854 ± 0.057.
Take `CC(C)=CCC[C@@H](C)[C@@H]1CC[C@]2(C)C3=C(CC[C@@]12C)[C@@]1(C)CC[C@H](O)C(C)(C)[C@@H]1CC3` [Euphol] (compound dose: 10 uM): in the test with MDA-MB-231 [1], the cell viability was 0.977 ± 0.051. Besides, in the test with MDA-MB-231 [2], the kynurenine production amounted to 1.008 ± 0.0013.
For `OCC1=C[C@@H](O)[C@@H]2C=CO[C@@H](O[C@@H]3O[C@H](CO)[C@@H](O)[C@H](O)[C@H]3O)[C@H]12` [Aucubin] (compound dose: 10 uM), in the test with MDA-MB-231 [1], the cell viability stood at 1.01 ± 0.02. Also, in the test with MDA-MB-231 [2], the kynurenine production turned out to be 0.87 ± 0.041.

The values above are taken from the supplement of paper PMC13094657.
